Screens from PubChem.
C diff HTS: inhibitors of Clostridium difficile growth; Clostridium difficile clinical isolate growth, OD600, 24 h; active compounds read low; growth activity, negative = inhibition, % at 16 µg/mL (by protocol); actives 0.25% (n = 86,000);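 active = mean growth activity at or below -80% and every replicate also at or below -80%; inconclusive = mean at or below -80% but some replicate above -80%; inactive = mean growth activity above -80%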;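 note: 0% = DMSO wells and -100% = levofloxacin 16 µg/mL wells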
Pf Dd2 growth: blocks growth of Plasmodium falciparum Dd2 parasites | activity change, % at 10 µM | P. falciparum Dd2 growth, SYBR Green, 72 h; active compounds read low | AID 1159554 | actives 2.3% (n = 94,000); in the data active = activity change below about -80%; inconclusive = no clear call, values can overlap the other calls
T cruzi growth-1: T. cruzi proliferation inhibition; AID 624255; inhibition, % at 8.34 µM; T. cruzi beta-gal in NIH3T3, GalScreen luminescence, 90 h; actives 5.9% (n = 77,000);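 active = mean inhibition above about 93%, with at least 55% of replicates each passing it, limit read from the data, passing the limit was not always enough; inconclusive = only one of those two conditions holds; inactive = neither condition holds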
T cruzi growth-2: inhibitors of T. cruzi proliferation. shares compounds with T cruzi growth-1. T. cruzi beta-gal in NIH3T3, GalScreen luminescence, 90 h. inhibition, % at 8.35 µM. actives 72% (n = 5,600). AID 651739;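 active = mean replicate inhibition above about 95% and at least 55% of replicates individually reaching it, limit read from the data; inconclusive = only one of the two criteria is met; inactive = neither criterion is met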
T cruzi growth-3: inhibitors of T. cruzi proliferation; shares compounds with T cruzi growth-1; T. cruzi beta-gal in NIH3T3, GalScreen luminescence, 90 h; inhibition, % at 2.09 µM; actives 21% (n = 5,600); AID 651740;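 active = mean inhibition above about 95%, with at least 55% of replicates also reaching it, limit read from the data; inconclusive = meets just one of the two conditions; inactive = meets neither condition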;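 note: plate controls were neutral control median for no effect and positive control median for full effect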
3T3 cytotox: NIH/3T3 (mouse) viability loss; shares compounds with T cruzi growth-1; NIH/3T3 viability, CellTiter-Glo ATP luminescence, 90 h; cytotoxicity (signal decrease), % at 8.35 µM; actives 14% (n = 5,600); AID 651742;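 active = mean signal decrease across replicates above about 35% based on untreated-well scatter, with enough replicates individually passing, limit read from the data; inconclusive = no rule stated though some were filed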;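 note: 0% = median of neutral control wells and 100% = median of positive control wells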
3T3 cytotox 2: kills mouse NIH/3T3 fibroblasts; AID 651744; NIH/3T3 viability, CellTiter-Glo ATP luminescence, 90 h; shares compounds with T cruzi growth-1; actives 56% (n = 5,600); inhibition, % at 24.9 µM;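 active = mean loss of cell viability signal at or above a set limit, and enough replicates individually reaching it; inconclusive = meets only the mean limit or only the replicate share; inactive = meets neither condition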;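 note: 0% = median of neutral control wells and 100% = median of positive control wells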
* marks the source's active call; other numbers are inactive results; ! = a repeat was not active. Shown are actives, neighbours in structure and some others; about 6.7% of the full set was active somewhere.

What do the screens show for `C[C@H](CO)N1C[C@H](C)[C@H](CN(C)C(=O)Nc2ccc(C(F)(F)F)cc2)OCCCC[C@H](C)Oc2ccc(NS(=O)(=O)c3ccccc3)cc2C1=O`?
C diff HTS: 7; Pf Dd2 growth: -50; T cruzi growth-1: inconclusive; T cruzi growth-2: 90; T cruzi growth-3: 103*; 3T3 cytotox: -10; 3T3 cytotox 2: -1

Results for CCC(=O)N1CC[C@H]2[C@H](CO)Nc3ccc(C#Cc4ccc(OC)cc4)cc3[C@H]21 ?
C diff HTS: 7; Pf Dd2 growth: -71

What do the screens show for `CN(C)C(=O)c1ccc(-c2ccc([C@@H]3[C@H]4CN(C(=O)C5CC5)CCCCN4[C@H]3CO)cc2)cc1`?
C diff HTS: 3; Pf Dd2 growth: -35; T cruzi growth-1: 26

What do the screens show for `N#C[C@H]1[C@H](c2ccc(C#CC3CCCCC3)cc2)[C@@H](CO)N1S(=O)(=O)c1ccccc1`?
C diff HTS: -12; Pf Dd2 growth: -79; T cruzi growth-1: 92

Results for COc1ccccc1-c1ccc2c(c1)O[C@@H](CN(C)S(=O)(=O)c1ccc(F)cc1)[C@@H](C)CN([C@H](C)CO)S2(=O)=O ?
C diff HTS: 7; Pf Dd2 growth: -48; T cruzi growth-1: 106*; T cruzi growth-2: 99*; T cruzi growth-3: 90; 3T3 cytotox: inconclusive; 3T3 cytotox 2: 64*

Results for CNC[C@@H]1Oc2ccc(NS(=O)(=O)c3ccc(Cl)cc3)cc2CC(=O)N([C@@H](C)CO)C[C@H]1C ?
C diff HTS: -1; Pf Dd2 growth: 3

How did CC(C)(O)C#Cc1cccc(-c2nc(C(=O)N[C@@H]3CCN(Cc4ccccc4)C3)cc3c2[C@@H](CCO)N(S(=O)C(C)(C)C)C3)c1 (stereo not given in full) do in these assays?
C diff HTS: 3; Pf Dd2 growth: -72

Results for O=C(C[C@H]1CC[C@@H]2[C@H](COC[C@@H](O)CN2C(=O)Cc2ccccc2)O1)NC1CCC1 ?
Pf Dd2 growth: -20; T cruzi growth-1: -7

How did C[C@@H]1CN([C@H](C)CO)C(=O)c2cccc(NS(=O)(=O)c3cccs3)c2O[C@H]1CN(C)C(=O)Nc1ccc(F)cc1 do in these assays?
C diff HTS: -2; Pf Dd2 growth: 29; T cruzi growth-1: 45

Results for CN(C)Cc1cn(CC[C@H]2CC[C@H](NS(=O)(=O)c3ccc(-c4ccccc4)cc3)[C@H](CO)O2)nn1 ?
Pf Dd2 growth: 10; T cruzi growth-1: -405

What do the screens show for `CCCN(C)C[C@H]1OCCCC[C@H](C)Oc2ccc(NS(=O)(=O)c3ccc(Cl)cc3)cc2C(=O)N([C@H](C)CO)C[C@H]1C`?
C diff HTS: 2; Pf Dd2 growth: -28; T cruzi growth-1: 79

How did C[C@@H]1CCCCO[C@@H](CN(C)Cc2ccc3c(c2)OCO3)[C@@H](C)CN([C@@H](C)CO)C(=O)c2cc(NC(=O)Cc3ccccc3)ccc2O1 do in these assays?
C diff HTS: 6; Pf Dd2 growth: -55; T cruzi growth-1: 103

Results for Cc1noc(C)c1S(=O)(=O)Nc1ccc2c(c1)CC(=O)N([C@@H](C)CO)C[C@@H](C)[C@H](CN(C)Cc1ccc(Oc3ccccc3)cc1)O2 ?
C diff HTS: 65; Pf Dd2 growth: -70; T cruzi growth-1: inconclusive; T cruzi growth-2: 109*; T cruzi growth-3: 89; 3T3 cytotox: -25; 3T3 cytotox 2: 104*

What do the screens show for `C[C@@H]1CCCCO[C@@H](CN(C)Cc2ccccc2)[C@@H](C)CN([C@@H](C)CO)C(=O)c2cc(NS(=O)(=O)c3ccccc3)ccc2O1`?
Pf Dd2 growth: -28; T cruzi growth-1: -5

How did C[C@H]1CN([C@@H](C)CO)C(=O)c2c(c3ccccc3n2C)-c2ccccc2CO[C@@H]1CN(C)CC1CC1 do in these assays?
Pf Dd2 growth: -50; T cruzi growth-1: -26

How did O=C(Nc1ccccc1)N1CCCCN2[C@@H](CO)[C@H](c3ccc(-c4ccccc4F)cc3)[C@@H]2C1 do in these assays?
C diff HTS: 54; Pf Dd2 growth: -4; T cruzi growth-1: 66

How did C[C@@H]1CN([C@@H](C)CO)C(=O)c2cc(C3=CCCC3)cnc2O[C@H]1CN(C)C(=O)Nc1ccc(C(F)(F)F)cc1 do in these assays?
C diff HTS: -9; Pf Dd2 growth: -15; T cruzi growth-1: 99*; T cruzi growth-2: 102*; T cruzi growth-3: 56; 3T3 cytotox: 21; 3T3 cytotox 2: 6

What do the screens show for `CO[C@H](CN(C)S(=O)(=O)c1ccc(Cl)cc1)[C@@H](C)CN([C@H](C)CO)S(=O)(=O)c1cccc(Cl)c1`?
Pf Dd2 growth: -12; T cruzi growth-1: 76

Results for C[C@@H]1CCCCO[C@@H](CN(C)S(=O)(=O)c2ccc(F)cc2)[C@H](C)CN([C@H](C)CO)C(=O)c2cc(NC(=O)Nc3ccc(C(F)(F)F)cc3)ccc2O1 ?
Pf Dd2 growth: -76; T cruzi growth-1: 92

Results for C[C@@H]1CCCCO[C@H](CN(C)C(=O)Nc2ccc(F)cc2)[C@@H](C)CN([C@@H](C)CO)C(=O)c2cc(NC(=O)Nc3ccc(C(F)(F)F)cc3)ccc2O1 ?
C diff HTS: 6; Pf Dd2 growth: inconclusive; T cruzi growth-1: 89

How did O=C(N[C@@H]1CC[C@H](CCNC(=O)c2ccccc2F)O[C@H]1CO)c1ccc2c(c1)OCO2 do in these assays?
C diff HTS: -3; Pf Dd2 growth: -6

What do the screens show for `C[C@H](CO)N1C[C@H](C)[C@@H](CN(C)S(=O)(=O)c2cn(C)cn2)Oc2cc(C#Cc3ccc(F)cc3)ccc2S1(=O)=O`?
C diff HTS: 2; Pf Dd2 growth: -58; T cruzi growth-1: 107*; T cruzi growth-2: 96*; T cruzi growth-3: 80; 3T3 cytotox: 18; 3T3 cytotox 2: 25*

How did O=C(NCCc1ccccc1)[C@H]1[C@H](CO)[C@H]2Cn3c(cccc3=O)[C@@H]1N2C(=O)C1CCC1 do in these assays?
C diff HTS: -4; Pf Dd2 growth: 0; T cruzi growth-1: 99*; T cruzi growth-2: 66; T cruzi growth-3: 21; 3T3 cytotox: 10; 3T3 cytotox 2: -11

Results for CCCC(=O)Nc1ccc2c(c1)C(=O)N(C)[C@H]1CC[C@@H](CC(=O)NCCN3CCCCC3)O[C@H]1CO2 ?
C diff HTS: -8; Pf Dd2 growth: 2; T cruzi growth-1: 99*; T cruzi growth-2: 98*; T cruzi growth-3: 95; 3T3 cytotox: 15; 3T3 cytotox 2: 1

What do the screens show for `COCC(=O)Nc1ccc2c(c1)C(=O)N(C)C[C@@H](OC)[C@@H](C)CN(Cc1cccc(F)c1)[C@H](C)CO2`?
Pf Dd2 growth: -15; T cruzi growth-1: -1
